About 79,000 compounds went through this panel and 15% of them were active in at least one assay; those are over-represented in the sample as a whole. Unmarked numbers belong to inactive results. Activity calls are given as the source filed them. Rule as the data show it: active = growth inhibition above about 70%; inactive = the rest.
Tests used:
[1] = NCI Yeast Anticancer Drug Screen. Data for the rad52 strain (AID 147);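 also: 0% = growth of vehicle-treated control cultures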; settings: S. cerevisiae rad52 mutant growth inhibition, hits give high values
Summary of the method: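 Growth of repair-deficient yeast cells was compared between compound-treated and vehicle-treated cultures to give percent inhibition.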

[2] = NCI Yeast Anticancer Drug Screen. Data for the wt1 strain (AID 149);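 also: 0% = growth of vehicle-treated wt1 cultures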; settings: S. cerevisiae wt1 strain (SPY 50644) growth inhibition, hits give high values
Summary of the method: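 Using yeast strain wt1, compound-induced growth inhibition was determined against vehicle-treated cultures.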

[3] = NCI Yeast Anticancer Drug Screen. Data for the rad50EPP+ strain (AID 151);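 also: 0% = growth of vehicle-treated control cultures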; settings: S. cerevisiae rad50 mutant strain, hits give high values
Summary of the method: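 Measured: growth inhibition of rad50EPP+ yeast. Reference: vehicle-treated controls. Screen uses strains with defined genetic alterations in DNA damage repair or cell cycle control.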

[4] = NCI Yeast Anticancer Drug Screen. Data for the mgt1 strain (AID 153); settings: S. cerevisiae mgt1 mutant growth inhibition, hits give high values
Summary of the method: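 Compounds were applied to mgt1 mutant yeast, and growth was then compared against vehicle-treated control cultures to give percent inhibition.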

[5] = NCI Yeast Anticancer Drug Screen. Data for the rad50 strain (AID 155);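 also: 0% = growth of vehicle-only cultures of the same strain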; settings: S. cerevisiae rad50 strain growth inhibition, hits give high values
Summary of the method: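 Relative growth inhibition (compound vs vehicle) was measured in yeast with a defined repair-gene alteration.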

[6] = NCI Yeast Anticancer Drug Screen. Data for the mec2-1 strain (AID 157); settings: S. cerevisiae mec2-1 strain, hits give high values
Summary of the method: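 Compounds were applied to mec2-1 yeast cells. Their growth was then compared with that of vehicle-treated cultures to give growth inhibition.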

[7] = NCI Yeast Anticancer Drug Screen. Data for the sgs1 mgt1 strain (AID 161);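 also: 0% = growth of cultures given vehicle only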; settings: S. cerevisiae sgs1 mgt1 strain, hits give high values
Summary of the method: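 Percent growth inhibition was derived by comparing compound-exposed mutant yeast with vehicle-exposed cultures. The strain carries alterations in DNA damage repair.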

[8] = NCI Yeast Anticancer Drug Screen. Data for the CLN2oe strain (AID 163);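 also: 0% = growth of vehicle-only control cultures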; settings: S. cerevisiae CLN2oe strain, hits give high values
Summary of the method: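 Cells of an engineered yeast line with disturbed cell-cycle regulation are treated with compound. Inhibition of growth is then calculated relative to the vehicle-treated reference.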

[9] = NCI Yeast Anticancer Drug Screen. Data for the cln2 rad14 strain (AID 165);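 also: 0% = growth equal to vehicle treated cultures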; settings: S. cerevisiae cln2 rad14 strain, hits give high values
Summary of the method: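 Strain: cln2 rad14 yeast, altered in cell cycle control and DNA damage repair. Read-out: growth inhibition vs vehicle.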

[10] = NCI Yeast Anticancer Drug Screen. Data for the bub3 strain (AID 167); settings: S. cerevisiae bub3 mutant strain, hits give high values
Summary of the method: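 Screening used yeast with an engineered genetic alteration affecting cell cycle control. Compound-exposed cultures were compared with vehicle cultures, and reduced growth was taken as inhibition.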

[11] = NCI Yeast Anticancer Drug Screen. Data for the wt2 strain (AID 169);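 also: 0% = growth of vehicle-treated yeast cultures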; settings: S. cerevisiae wt2 strain growth inhibition, hits give high values
Summary of the method: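 Growth of compound-treated yeast is measured and expressed as inhibition relative to vehicle-only controls.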

[12] = NCI Yeast Anticancer Drug Screen. Data for the mlh1 strain (AID 171);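 also: 0% = growth of vehicle-treated control cultures of the same strain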; settings: S. cerevisiae mlh1 strain growth inhibition, hits give high values
Summary of the method: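 Test agents were incubated with yeast bearing a defined DNA damage repair or cell cycle control alteration; values are growth inhibition normalised to vehicle-treated cultures.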

[13] = NCI Yeast Anticancer Drug Screen. Data for the sgs1 strain (AID 173);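 also: 0% = growth of vehicle-only control cultures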; settings: S. cerevisiae sgs1 mutant, hits give high values
Summary of the method: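 Strain with an altered DNA repair or cell cycle pathway exposed to compound. Growth then measured. Value = inhibition versus vehicle control.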

[14] = NCI Yeast Anticancer Drug Screen. Data for the mlh1 rad18 strain (AID 175); settings: S. cerevisiae mlh1 rad18 strain growth inhibition, hits give high values
Summary of the method: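 A repair-deficient yeast strain is exposed to test compound, and growth is scored relative to vehicle-treated controls.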

[15] = NCI Yeast Anticancer Drug Screen. Data for the rad18 strain (AID 177); settings: S. cerevisiae rad18 mutant growth inhibition, hits give high values
Summary of the method: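 DNA-repair-defective yeast; compound treatment; growth inhibition scored against vehicle.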

[16] = at 5.0 µM (retest, dose inferred, filed as 0.5)
[17] = at 50.0 µM (retest, dose inferred, filed as 5.0)

C[N+](C)([O-])CCCNc1c2ccccc2nc2cccc([N+](=O)[O-])c12
growth inhibition ([1]; at 1.2 µM): 54%
growth inhibition ([1]; at 3.7 µM): 86% (active)
growth inhibition ([1]; at 11.0 µM): 94% (active)
growth inhibition ([1]; at 33.0 µM): 96% (active)
growth inhibition ([1]; at 100.0 µM): 96% (active)
growth inhibition ([2]; at 1.2 µM): -3%
growth inhibition ([2]; at 3.7 µM): 7%
growth inhibition ([2]; at 11.0 µM): 24%
growth inhibition ([2]; at 33.0 µM): 80% (active)
growth inhibition ([2]; at 100.0 µM): 94% (active)
growth inhibition ([3]; at 1.2 µM): 28%
growth inhibition ([3]; at 3.7 µM): 44%
growth inhibition ([3]; at 11.0 µM): 79% (active)
growth inhibition ([3]; at 33.0 µM): 94% (active)
growth inhibition ([3]; at 100.0 µM): 95% (active)
growth inhibition ([4]; at 1.2 µM): -5%
growth inhibition ([4]; at 3.7 µM): -10%
growth inhibition ([4]; at 11.0 µM): 7%
growth inhibition ([4]; at 33.0 µM): 70% (active)
growth inhibition ([4]; at 100.0 µM): 93% (active)
growth inhibition ([5]; at 1.2 µM): 31%
growth inhibition ([5]; at 3.7 µM): 68%
growth inhibition [5, 16]: 63%
growth inhibition ([5]; at 11.0 µM): 91% (active)
growth inhibition ([5]; at 33.0 µM): 94% (active)
growth inhibition [5, 17]: 89% (active)
growth inhibition ([5]; at 50.0 µM): 86.8% (active)
growth inhibition ([5]; at 100.0 µM): 95% (active)
growth inhibition ([6]; at 1.2 µM): 3%
growth inhibition ([6]; at 3.7 µM): 54%
growth inhibition [6, 16]: 54%
growth inhibition ([6]; at 11.0 µM): 93% (active)
growth inhibition ([6]; at 33.0 µM): 97% (active)
growth inhibition [6, 17]: 95% (active)
growth inhibition ([6]; at 50.0 µM): 88% (active)
growth inhibition ([6]; at 100.0 µM): 96% (active)
growth inhibition [7, 16]: 41%
growth inhibition [7, 17]: 89% (active)
growth inhibition ([7]; at 50.0 µM): 83.2% (active)
growth inhibition ([8]; at 1.2 µM): -2%
growth inhibition ([8]; at 3.7 µM): -1%
growth inhibition ([8]; at 11.0 µM): 33%
growth inhibition ([8]; at 33.0 µM): 82% (active)
growth inhibition ([8]; at 100.0 µM): 93% (active)
growth inhibition [9, 16]: 85% (active)
growth inhibition [9, 17]: 96% (active)
growth inhibition ([9]; at 50.0 µM): 87.2% (active)
growth inhibition ([10]; at 1.2 µM): -25%
growth inhibition ([10]; at 3.7 µM): -14%
growth inhibition [10, 16]: 6%
growth inhibition ([10]; at 11.0 µM): 15%
growth inhibition ([10]; at 33.0 µM): 79% (active)
growth inhibition [10, 17]: 74% (active)
growth inhibition ([10]; at 50.0 µM): 52.6%
growth inhibition ([10]; at 100.0 µM): 95% (active)
growth inhibition ([11]; at 1.2 µM): -1%
growth inhibition ([11]; at 3.7 µM): 20%
growth inhibition ([11]; at 11.0 µM): 26%
growth inhibition ([11]; at 33.0 µM): 84% (active)
growth inhibition ([11]; at 100.0 µM): 94% (active)
growth inhibition ([12]; at 1.2 µM): 14%
growth inhibition ([12]; at 3.7 µM): 22%
growth inhibition ([12]; at 11.0 µM): 44%
growth inhibition ([12]; at 33.0 µM): 89% (active)
growth inhibition ([12]; at 100.0 µM): 95% (active)
growth inhibition ([13]; at 1.2 µM): 80% (active)
growth inhibition ([13]; at 3.7 µM): 89% (active)
growth inhibition ([13]; at 11.0 µM): 94% (active)
growth inhibition ([13]; at 33.0 µM): 94% (active)
growth inhibition ([13]; at 100.0 µM): 97% (active)
growth inhibition [14, 16]: 81% (active)
growth inhibition [14, 17]: 95% (active)
growth inhibition ([14]; at 50.0 µM): 78.5% (active)
growth inhibition ([15]; at 1.2 µM): 95% (active)
growth inhibition ([15]; at 3.7 µM): 96% (active)
growth inhibition ([15]; at 11.0 µM): 96% (active)
growth inhibition ([15]; at 33.0 µM): 97% (active)
growth inhibition ([15]; at 100.0 µM): 97% (active)

— PubChem BioAssay (NCI)
